Assay results: the supplement of paper PMC9694430

What was measured:
Experiment in all cases: thermal shift delta Tm vs DMSO control; higher = stronger stabilization (binding)
Conditions in all cases: 12.5 µM; protein concentration 2 µM
LOC_OS01G57100-cb003 = tested on: LOC_OS01G57100-cb003
Summary of the method: (§1)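 Heating from 25°C to 95°C at 0.05°C/s, fluorescence was recorded for 19.5 μl wells of 2 μM E. coli-expressed, purified rice kinase domain in 100 mM potassium phosphate pH 7.5, 150 mM NaCl, 10% glycerol and 5 × SYPRO Orange with compound in DMSO. Boltzmann fits gave melting temperatures for this differential scanning fluorimetry assay. The shift reported is the mean of three replicates against the DMSO-only protein.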

LOC_OS01G60330-cb001 = tested on: LOC_OS01G60330-cb001
Summary of the method: as §1

LOC_OS01G60700-cb002 = tested on: LOC_OS01G60700-cb002
Summary of the method: as §1

LOC_OS01G63280-cb003 = tested on: LOC_OS01G63280-cb003
Summary of the method: as §1

LOC_OS01G67340-cb003 = tested on: LOC_OS01G67340-cb003
Summary of the method: as §1

LOC_OS01G70970-cb002 = tested on: LOC_OS01G70970-cb002
Summary of the method: as §1

LOC_OS02G07810-cb001 = tested on: LOC_OS02G07810-cb001
Summary of the method: as §1

LOC_OS02G08530-cb003 = tested on: LOC_OS02G08530-cb003
Summary of the method: as §1

LOC_OS02G14120-cb001 = tested on: LOC_OS02G14120-cb001
Summary of the method: as §1

LOC_OS02G17970-cb001 = tested on: LOC_OS02G17970-cb001
Summary of the method: as §1

LOC_OS02G45750-cb003 = tested on: LOC_OS02G45750-cb003
Summary of the method: as §1

LOC_OS02G54510-cb004 = tested on: LOC_OS02G54510-cb004
Summary of the method: as §1

LOC_OS03G04050-cb001 = tested on: LOC_OS03G04050-cb001
Summary of the method: as §1

LOC_OS03G12390-cb001 = tested on: LOC_OS03G12390-cb001
Summary of the method: as §1

LOC_OS03G27990-cb004 = tested on: LOC_OS03G27990-cb004
Summary of the method: as §1

LOC_OS03G50450-cb001 = tested on: LOC_OS03G50450-cb001
Summary of the method: as §1

LOC_OS03G50810-cb003 = tested on: LOC_OS03G50810-cb003
Summary of the method: as §1

LOC_OS04G35114-cb001 = tested on: LOC_OS04G35114-cb001
Summary of the method: as §1

LOC_OS04G38480-cb003 = tested on: T1, LOC_OS04G38480-cb003
T1 sequence (whole entry): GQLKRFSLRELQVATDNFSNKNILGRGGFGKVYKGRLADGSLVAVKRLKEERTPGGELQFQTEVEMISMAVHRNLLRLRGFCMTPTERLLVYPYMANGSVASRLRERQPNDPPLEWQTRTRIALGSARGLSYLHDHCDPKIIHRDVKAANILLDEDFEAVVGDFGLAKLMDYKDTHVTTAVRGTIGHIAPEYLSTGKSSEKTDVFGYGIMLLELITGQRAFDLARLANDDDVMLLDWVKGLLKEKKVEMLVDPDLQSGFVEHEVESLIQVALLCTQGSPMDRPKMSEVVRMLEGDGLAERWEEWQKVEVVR
Summary of the method: as §1

LOC_OS04G41100-cb001 = tested on: T2, LOC_OS04G41100-cb001
T2 sequence (whole entry): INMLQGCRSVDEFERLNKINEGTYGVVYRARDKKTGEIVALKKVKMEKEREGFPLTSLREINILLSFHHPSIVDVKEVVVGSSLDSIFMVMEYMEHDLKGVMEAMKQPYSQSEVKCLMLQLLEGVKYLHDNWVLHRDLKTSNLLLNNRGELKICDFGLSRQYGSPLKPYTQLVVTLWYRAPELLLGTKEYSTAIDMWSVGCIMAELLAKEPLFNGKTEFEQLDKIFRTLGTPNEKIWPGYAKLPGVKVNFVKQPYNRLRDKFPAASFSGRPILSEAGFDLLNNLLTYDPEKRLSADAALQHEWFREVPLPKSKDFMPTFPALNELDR
Summary of the method: as §1
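Further: purified Escherichia coli-expressed rice kinase domain construct.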

Compound	thermal shift delta Tm (LOC_OS01G57100-cb003) [°C]	thermal shift delta Tm (LOC_OS01G60330-cb001) [°C]	thermal shift delta Tm (LOC_OS01G60700-cb002) [°C]	thermal shift delta Tm (LOC_OS01G63280-cb003) [°C]	thermal shift delta Tm (LOC_OS01G67340-cb003) [°C]	thermal shift delta Tm (LOC_OS01G70970-cb002) [°C]	thermal shift delta Tm (LOC_OS02G07810-cb001) [°C]	thermal shift delta Tm (LOC_OS02G08530-cb003) [°C]	thermal shift delta Tm (LOC_OS02G14120-cb001) [°C]	thermal shift delta Tm (LOC_OS02G17970-cb001) [°C]	thermal shift delta Tm (LOC_OS02G45750-cb003) [°C]	thermal shift delta Tm (LOC_OS02G54510-cb004) [°C]	thermal shift delta Tm (LOC_OS03G04050-cb001) [°C]	thermal shift delta Tm (LOC_OS03G12390-cb001) [°C]	thermal shift delta Tm (LOC_OS03G27990-cb004) [°C]	thermal shift delta Tm (LOC_OS03G50450-cb001) [°C]	thermal shift delta Tm (LOC_OS03G50810-cb003) [°C]	thermal shift delta Tm (LOC_OS04G35114-cb001) [°C]	thermal shift delta Tm (LOC_OS04G38480-cb003) [°C]	thermal shift delta Tm (LOC_OS04G41100-cb001) [°C]
C[C@H](Nc1ncnc2[nH]cnc12)c1cc2ccc(F)cc2nc1-c1ccccn1	2.29	1.36	2.33	0.52	0.95	0.17	0.74	0.28	0.28	0.95	0.75	0.11	0.38	0.1	0.16	0.69	0.49	0.44	1.43	0.13
COc1ccc2c(c1)[C@]1(C[C@H]1c1ccc3c(/C=C/c4ccc(CN5C[C@@H](C)O[C@@H](C)C5)cc4)n[nH]c3c1)C(=O)N2	2.82	-0.26	0.64	1.2	2.12	2.01	-0.49	1.45	7.54	0.31	9.37	-0.19	0.73	0.7	0.36	0.66	4.68	4.47	4.28	0.19
COc1cc(Nc2c(C#N)cnc3cc(OCCCN4CCN(C)CC4)c(OC)cc23)c(Cl)cc1Cl [Bosutinib (SKI-606)]	0.91	1.47	0.95	-0.23	-0.85	0.24	0.38	0.38	0.1	-0.22	0.12	0.16	0.26	0.07	0.12	-0.11	-0.09	0.86	1.14	0.53
Cc1nc(NC(=O)N2CCC[C@H]2C(N)=O)sc1-c1ccnc(C(C)(C)C(F)(F)F)c1 [Alpelisib (BYL719)]	0.37	0.43	1.65	0.27	0.12	0.36	0.62	-0.09	2.13	1.03	-0.52	0.02	0.28	0.2	0.55	0.38	0.21	1.56	0.94	0.49
CCn1cc(-c2ccnc3[nH]c(-c4cccc(CN(C)C)c4)cc23)c(-c2ccc(NC(=O)N(C)C)cc2)n1	1.51	0.61	1.18	2.91	0.66	0.18	0.49	1.02	6.39	1.01	2.5	0.45	0.74	0.47	0.5	0.98	1.14	1.02	1.93	1.22
Cc1c(NC(=O)c2ccc(C(C)(C)C)cc2)cccc1-c1cn(C)c(=O)c(Nc2ccc(C(=O)N3CCOCC3)cc2)n1	1.59	0.51	1.36	0.36	-0.03	0.22	0.9	0.31	0	0.66	1.07	0.28	0.82	1.85	0.51	0.69	0.7	0.72	0.87	0.43
C=CC(=O)N1CCC(Oc2cc3c(Nc4ccc(Cl)c(Cl)c4F)ncnc3cc2OC)CC1 [Poziotinib (HM781-36B)]	0.31	-0.17	0.72	0.26	0.45	0.11	-0.05	1.45	1.12	0.35	2.04	1.05	0	3.61	0.49	1.57	0.16	4.23	1.12	0.18
c1nc2c(NC3CCCCC3)nc(Nc3ccc(N4CCOCC4)cc3)nc2[nH]1 [Reversine]	0.27	11.7	1.27	1.53	3.68	7.39	-0.13	4.69	7.96	0.48	8.28	4.92	0.32	9.58	5.33	9.57	5.17	6.36	3.21	0.65
CN(C)Cc1cccc(N/C(=C2\C(=O)Nc3cc(C(N)=O)ccc32)c2ccccc2)c1	0.28	1.3	0.57	0.43	0.19	0.87	0.75	1.55	1.2	0.67	1.35	0.37	0.38	3.49	3.05	0.35	1.47	3.48	0.38	0.47
CC#CC(=O)Nc1ccc2ncnc(Nc3cccc(Br)c3)c2c1	-0.79	0.53	1.56	0.9	1.06	0.37	0.86	1.43	2.95	1.1	-0.66	0.79	0.48	0.54	0.39	-0.04	1.24	3.68	1.41	0.03
CCn1c(=O)c(-c2ccc(Cl)cc2Cl)cc2cnc(Nc3ccc(N4CCNCC4)c(F)c3)nc21	2.04	0.13	1.12	5.95	6.72	2.45	0.21	0.94	7.16	1.08	10.1	8.42	-0.88	4.85	10.7	0.54	6.99	11	3.17	2.82
O=C(Nc1c[nH]nc1-c1nc2ccc(CN3CCOCC3)cc2[nH]1)NC1CC1	0.91	11.9	1.09	5.34	1.94	7.9	0.64	3.3	11.9	0.14	8.3	2.96	1.22	7.72	6.08	3.92	6.02	5.39	3.78	8.54
COc1cc2ncnc(Nc3ccc(Oc4ccccc4)cc3C)c2cc1OC	1.05	0.33	0.09	0.54	0.17	0.47	-1.03	0.5	3.14	0.03	1.39	0.53	0.35	-0.19	0.39	0.77	0.51	4.14	1.19	-0.13
